Screens from PubChem BioAssay.
The list is not random: actives were taken first. Their share in the collection is about 0.99%.
TRPV1 agonist – activates the human vanilloid receptor TRPV1. TRPV1-expressing cells, Fluo-8 calcium influx, agonist mode. hit rate 0.19% among 320,000. Q8NER1. activation, % at 8.33 µM; in the data active means activation above about 80%; inconclusive means between about 30% and that limit; further: 0% is about no effect
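Cells expressing TRPV1 were dye-loaded with Fluo-8 and read kinetically: 10 s baseline, 3 min after compound (agonist portion), then 2 min after EC20 capsaicin (allosteric enhancer portion). Calcium-bound dye fluorescence at 480/520 nm.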
TRHR ag – activates the human TRH receptor; P34981; TRHR cells, calcium flux fluo-8, FDSS agonist mode; activation, % at 2 µM; hit rate 0.18% among 360,000; in the data active means activation above about 30%; further: 0% is about no effect
Target sequence (P34981 whole entry, looked up): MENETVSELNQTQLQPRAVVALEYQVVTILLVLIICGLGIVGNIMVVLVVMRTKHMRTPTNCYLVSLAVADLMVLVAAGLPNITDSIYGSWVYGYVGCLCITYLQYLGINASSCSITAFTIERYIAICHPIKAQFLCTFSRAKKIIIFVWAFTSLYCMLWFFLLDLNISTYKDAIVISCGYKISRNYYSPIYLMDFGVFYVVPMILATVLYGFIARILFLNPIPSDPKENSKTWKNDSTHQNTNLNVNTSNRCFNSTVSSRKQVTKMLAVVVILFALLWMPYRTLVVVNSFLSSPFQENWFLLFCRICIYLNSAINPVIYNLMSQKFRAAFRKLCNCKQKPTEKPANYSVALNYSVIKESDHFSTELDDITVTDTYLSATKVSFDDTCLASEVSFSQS
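Fluo-8-loaded TRHR cells; 10 s baseline, compound added, kinetic Ca2+ fluorescence read 1/s, agonist mode.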
TRPV1 potentiator – human TRPV1 potentiation. Q8NER1. TRPV1-expressing cells, Fluo-8 calcium influx, capsaicin EC20 potentiation. potentiation, % at 8.33 µM. hit rate 0.02% among 320,000; in the data active means potentiation above about 80%; inconclusive means between about 30% and that limit; further: 0% is about no effect
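Fluo-8 calcium influx in TRPV1-expressing cells, kinetic read (ex 480/em 520 nm). Compound added and read 3 min for agonist activity, followed by capsaicin at EC20 final and 2 min further read for enhancement.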
TRHR PAM – TRH receptor (human) allosteric enhancement; P34981; TRHR cells, fluo-8 calcium fluorescence, EC20 TRH enhancement; enhancement, % at 2 µM; hit rate 0.66% among 360,000; in the data active means enhancement above about 30%; further: 0% is about no effect
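Enhancer read-out: after compound pinning and an initial kinetic agonist-mode read, an EC20 of TRH (10 nM final) was injected and fluo-8 calcium signal (Ex 480/Em 530) followed at 1 s/cycle for 100 cycles in TRHR-expressing cells.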
TRPML1 blocker – blocks the human TRPML1 channel; activity change, negative = inhibition, % (concentration not given with the values); AID 624415; TRPML1-inducible cells, Ca2+ dye fluorescence, FDSS; active compounds read low; inhibition of EC80 agonist-evoked calcium signal; hit rate 0.02% among 390,000; in the data active means activity change below about -50%; inconclusive means between about -30% and that limit;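 further: stimulus is agonist 54-4 at its EC80 concentration; on the % scale 0 is the no-effect control and ±100 the full control effect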
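Tet-induced TRPML1-DL cells loaded with Ca8 no-wash calcium dye were read kinetically on FDSS. Compound addition was followed by EC80 agonist 54-4 (4 uM final); inhibition was read over 110 s.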
TRPML1 agonist – agonists of human TRPML1 channel. hit rate 0.12% among 410,000. TRPML1-expressing cells, Ca2+ dye fluorescence, FDSS. Q9GZU1. activation, % (test concentration not listed); in the data active means activation above about 50%; inconclusive means mostly about 30% to 49%; further: 0% is about no effect
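Cells: TRPML1-DL, 1X Tet inducer, ~16 h at 37 degrees C/5% CO2. Dye: ABD Ca8 no-wash + quencher, 45-90 min RT. Read: 10 s baseline, compound add, 110 s agonist phase; 54-4 EC80 (4uM final), 110 s antagonist phase.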
* marks the source's active call; other numbers are inactive results; ? = inconclusive; . = no result given; ! = not active in a repeat.

SMILES	TRPV1 agonist	TRHR ag	TRPV1 potentiator	TRHR PAM	TRPML1 blocker	TRPML1 agonist
CCCCNC(=O)C(CC)n1c(SCc2cccc(F)c2)nc2ccncc21 (configuration not stated)	.	.	.	.	.	-1
O=c1ccc2c(-c3ccccc3)c3ccc(O)cc3oc-2c1	2	0	-4	5	?	139*
COc1ccc(-c2nnc(N3CCOCC3)c3ccccc23)cc1	3	0	2	39*	-2	1
Cc1cccc(C)c1NC(=O)c1ccc(-c2ccc(Cl)cc2Cl)o1	-2	1	5	-3	64	3
O=C1N/C(=N\S(=O)(=O)Cc2ccccc2)S/C1=C/c1cc([N+](=O)[O-])ccc1O	?	102*	9	49*	-4	74*
CC1=CC(C)(C)N(C(=O)CN2C(=O)c3ccccc3C2=O)c2ccc(C)cc21	-1	0	-9	7	-5	61*
Cc1cc(=O)n2ccccc2c1C#N	-8	1	11	-5	-8	1
O=c1oc2cc(O)ccc2cc1-c1nnc(Nc2ccccc2F)s1	.	187*	.	39*	3	71*
COc1cc2nc(C#N)nc(N)c2cc1OC	.	.	.	.	.	-1
CC(C)n1c(SCC(=O)Nc2ccc(F)cc2)nc2c(oc3ccccc32)c1=O	.	0	.	0	21	-1
O=C(Cc1ccccc1)N1CCN=C1SCc1cccc([N+](=O)[O-])c1	4	0	7	31*	-8	0
CCOC(=O)c1ccc(NC(=O)c2cc3c([nH]c2=O)CC(c2ccccc2)CC3=O)cc1 (configuration not stated)	.	0	.	6	-3	-1
C=C(C)c1cccc(C(C)(C)NC(=O)Nc2ccc(C)cn2)c1	28	2	-4	-8	0	1
Cc1ccc([N+](=O)[O-])c(C(=O)N/N=C/c2cccs2)c1	83*	0	20	-1	23	-1
C[C@H]1CN([C@@H](C)CO)C(=O)CCCn2nncc2CO[C@H]1CN(C)S(=O)(=O)c1cccc(F)c1	.	.	.	.	-65*	0
Cc1nc2scc(C)n2c(=O)c1S(=O)(=O)N1CCN(c2ccccc2)CC1	12	0	-13	-1	6	0
Cc1ccc(-n2ncc(C(=O)N3CCN(c4ccccn4)CC3)c2C2CCN(C(=O)OC(C)(C)C)CC2)cc1C	.	0	.	6	-4	0
CCCCC1=CC2=CC(=O)C(C)(OC(=O)CC)C(=O)C2=CN1CCc1ccccn1 (configuration not stated)	0	0	-6	7	-54*	0
COC(=O)C1=C(C)OC(N)=C(C#N)C1c1ccccc1F (configuration not stated)	-1	0	-4	-2	4	-1
COc1cc(/C=C(/C#N)C(=O)c2c(C)[nH]c3ccccc23)ccc1OCC#N	0	1	3	5	40	1
COc1ccc(CN2CC[C@H]3C=CC[C@@H](C(=O)Nc4ccccc4)[C@H]3C2=O)cc1OC	.	.	.	.	.	-1
Cc1cccc(N2CCN(c3ncnc4c3c(-c3ccccc3)cn4-c3ccccc3)CC2C)c1 (configuration not stated)	.	0	.	4	-26	51*
CC(=O)c1ccc(N2CCN(C(=O)c3cc4cc5cc(C)ccc5nc4s3)CC2)cc1	.	1	.	49*	16	0
COc1ccc(-c2cc3nc(C)c(CCC(=O)NC(C)c4ccccc4)c(C)n3n2)c(OC)c1 (configuration not stated)	.	0	.	2	-3	-1
Cc1c(NC(=O)/C=C/c2ccc(S(=O)(=O)N3CCOCC3)cc2)c(=O)n(-c2ccccc2)n1C	-4	0	-11	34*	23	0
SMILES	TRPV1 agonist	TRHR ag	TRPV1 potentiator	TRHR PAM	TRPML1 blocker	TRPML1 agonist
COc1ccc(CCNC(=O)CN(c2cc([N+](=O)[O-])ccc2OC)S(C)(=O)=O)cc1OC	7	1	-15	32*	-2	1
COc1ccc2c(c1)CCc1c(C(=O)Nc3c(C)nn(Cc4c(Cl)cccc4Cl)c3C)noc1-2	.	-1	.	13	2	2
CC1CCCN(CC(=O)N2c3ccccc3Sc3ccccc32)C1 (configuration not stated)	14	0	-11	36*	8	0
O=C(CCl)Nc1ccccc1C(=O)NCc1ccccc1	-1	0	9	34*	11	3
COc1ccc(/C=N/NC(=O)c2ccc3c(c2)OCO3)c(C(=O)O)c1OC	80*	0	-8	-4	-2	0
CCOc1ccc(Nc2cc(C)nc(N3CCOCC3)n2)cc1	27	-1	-26	-2	-2	1
COc1ccc(NC(=O)Nc2cccc(C)n2)c(OC)c1	-1	-1	-14	33*!	0	4
O=C(O)c1ccc(N2CCCCCC2)c(N2C(=O)c3ccccc3C2=O)c1	0	0	-2	2	-1	-1
COc1ccc(C(=O)NCCS(=O)(=O)NCc2cccnc2)cc1	-1	0	3	33*	-21	0
COc1ccc(OC)c(NC(=O)C(OC(=O)CNC(=O)c2ccccc2)c2ccccc2)c1 (configuration not stated)	.	-1	.	4	.	.
Cc1ccc(S(=O)(=O)N2C[C@H]3C(=O)C[C@@H](c4ccccc4)N(S(=O)(=O)c4ccc(C)cc4)[C@H]3C[C@H]2c2cccc3ccccc23)cc1	.	.	.	.	-2	56*
Cc1nnc2sc(SCc3ccccc3)nn2c1=O	-3	0	8	34*	.	.
O=C1CCCc2ccccc2N1Cc1ccc(F)cc1	2	-1	18	9	-11	1
Cn1c(=O)c(C(=O)NNC(=O)c2cccc(Cl)c2)c(O)c2ccccc21	1	0	0	-1	9	-1
NNC(=O)CNC(c1ccccc1)c1cc(Br)ccc1NC(=O)CCN1CCOCC1 (configuration not stated)	-4	-1	-5	36*	5	0
COC(=O)c1c(C(=O)OC)c(-c2ccc(F)cc2)n2c1CS(=O)C2 (configuration not stated)	-7	0	26	-2	-19	0
N#Cc1ccc(S(=O)(=O)N2CCN(S(=O)(=O)c3ccc4c(c3)OCCO4)CC2)cc1	.	1	.	-4	.	.
COC(=O)c1c(-c2ccccc2)csc1NC1=NS(=O)(=O)c2ccccc21	-15	0	14	32*	1	1
O=S(=O)(Nc1ccc(F)cc1F)c1ccc(Br)s1	.	0	.	11	-10	-1
CCc1ccccc1NC(=O)c1ccc2c(c1)N(Cc1cccc(Cl)c1)C(=O)c1ccccc1S2(=O)=O	.	1	.	1	3	2
CC(C)OP(=O)(OC(C)C)C(NC(=O)c1ccccc1Br)C(N)=O (configuration not stated)	1	-1	-8	32*	-12	-1
